This is part of a sample that, as a whole, favours compounds with a hit. Of some 83,000 tested, about 20% had one in any assay.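 Method: cells in 96-well plates; compound added at one concentration; 48 h incubation; percent growth measured; values under 10 scored active.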 Unmarked numbers belong to inactive results. Active and inactive are the calls of the source.
Columns and labels:
Test in all cases: NCI-60 one-dose screen, 48 h (100 = growth as untreated, 0 = no growth, -100 = all killed)
Conditions in all cases: 10 µM unless noted
NCI-H23 lung = test system: NCI-H23 lung
NCI-H226 lung = test system: NCI-H226 lung
NCI-H322M lung = test system: NCI-H322M lung
HOP-62 NSCLC = test system: HOP-62 NSCLC
NCI-H460 lung = test system: NCI-H460 lung
HOP-92 NSCLC = test system: HOP-92 NSCLC
NCI-H522 lung = test system: NCI-H522 lung
A549/ATCC NSCLC = test system: A549/ATCC NSCLC
786-0 renal = test system: 786-0 renal
COLO 205 colon = test system: COLO 205 colon
DU-145 prostate = test system: DU-145 prostate
K-562 leukemia = test system: K-562 leukemia
MALME-3M melanoma = test system: MALME-3M melanoma
MDA-MB-231 breast = test system: MDA-MB-231 breast
RXF 393 renal = test system: RXF 393 renal
SF-268 CNS = test system: SF-268 CNS
SF-295 CNS = test system: SF-295 CNS
SF-539 CNS = test system: SF-539 CNS
M14 melanoma = test system: M14 melanoma

| SMILES | growth (NCI-H23 lung) | growth (NCI-H226 lung) | growth (NCI-H322M lung) [%] | growth (HOP-62 NSCLC) | growth (NCI-H460 lung) | growth (HOP-92 NSCLC) | growth (NCI-H522 lung) | growth (A549/ATCC NSCLC) | growth (786-0 renal) | growth (COLO 205 colon) | growth (DU-145 prostate) | growth (K-562 leukemia) | growth (MALME-3M melanoma) | growth (MDA-MB-231 breast) | growth (RXF 393 renal) | growth (SF-268 CNS) | growth (SF-295 CNS) | growth (SF-539 CNS) | growth (M14 melanoma) |
| --- | --- | --- | --- | --- | --- | --- | --- | --- | --- | --- | --- | --- | --- | --- | --- | --- | --- | --- | --- |
| O=C1CCC/C=C\C[C@H]2C=CC(=O)/C2=C/C[C@H](C/C=C\CC(F)(F)F)O1 | -8.61% (active) | 8.07% (active) | 17.5 | -11.7% (active) | -30.5% (active) | -24.4% (active) | -50.8% (active) | 1.72% (active) | -73.9% (active) | -44.4% (active) | -3.69% (active) | 3.68% (active) | -12% (active) | 17.7% | -85.4% (active) | -1.48% (active) | -19.7% (active) | -40.1% (active) | -15.2% (active) |
| CC/C=C\C/C=C\C[C@H]1C/C=C2/C(=O)C=C[C@H]2C/C=C\CCC(=O)O1 | 7.93% (active) | -5.58% (active) | 53.1 | -23.6% (active) | -5.43% (active) | -10% (active) | -56% (active) | 25.2% | -6.65% (active) | -32.4% (active) | 12.7% | 1.48% (active) | 12.4% | 3.22% (active) | -48% (active) | 12.7% | 6.87% (active) | 13% | -3.62% (active) |
| O=[N+]([O-])c1cccc(-c2cc(-c3cc(Br)ccc3O)[nH]n2)c1 | 28.5% | 52.6% | 24.4 | 25.2% | 7.48% (active) | 4.45% (active) | 15.1% | 21.7% | 27.2% | 17.6% | 35.1% | 12.4% | 5.27% (active) | 27% | 58.1% | 23.6% | 40.4% | 34% | 35.6% |
| CCN(CC)CCSc1c2ccc(Cl)cc2nc2ccc(OC)cc12 | 87.1% | 100% | 105 | 75.9% | 102% | 82.3% | -24.9% (active) | 74% | 67.6% | 26.8% | -38% (active) | 9.42% (active) | 101% | 51.9% | 116% | 96.7% | 105% | 99.6% | 79% |
| CCSc1nnc(Nc2ccc(C(C)C)cc2)s1 | 79.3% | 75% | 97.6 | 91.5% | 97.5% | 92.7% | 87.2% | 86.5% | 86% | 86.9% | 105% | 51.8% | 90.7% | 92.5% | 28% | 112% | 91.1% | 90.4% | 95.7% |
| CCNc1nc(N2CC(=O)Nc3cc(OC)ccc32)c2ccccc2n1 | 3.23% (active) | 50.3% | 36.6 | 25.5% | -5.18% (active) | -2.59% (active) | -8.1% (active) | 20.4% | 12% | -48.4% (active) | -1.09% (active) | 6.9% (active) | 51% | 12.7% | 33.7% | 14.8% | -5.23% (active) | -4.78% (active) | 7.3% (active) |
| Nc1nn2cc(-c3ccc(Cl)s3)nc2c2ccccc12 | 102% | 94.8% | 96.7 | 76.4% | 86.8% | 67% | 78.5% | 83.9% | 104% | 95.2% | 99% | 85.3% | 101% | 68.9% | 133% | 94.1% | 93.7% | 81.7% | 97% |
| C=C1C(=O)O[C@H]2[C@H]1CC/C(COC(=O)NCc1ccc(OC)cc1)=C\CC[C@@]1(C)O[C@@H]21 | 74.2% | 64.5% | 84.6 | 67.5% | 77.7% | 63.3% | -55.5% (active) | 69.1% | 15.6% | -17.7% (active) | 33.5% | 14% | 98.3% | 60.9% | 15% | 55.5% | 96.2% | 50.2% | 32.9% |
